Source: PubChem BioAssay (Tox21)
“And” between values parts separate entries of the source, which are not always exact repeats. Equal values may be shown once. Records with an inconclusive call do not appear. Entries that show only a call come without a potency. Where a structure was tested more than once in an assay, its records may differ in their call. The source made the active and inactive calls. Calls follow the shape of the dose curve; as a rule, active = well fitted cell-killing curve with a large enough effect in the repeat runs; inconclusive = weak or mixed curves, or effect the other way; inactive = no such curve, though single readings can be large or run the other way.

Test: qHTS assay to identify small molecule antagonists of the thyroid receptor (TR) signaling pathway - cell viability counter screen (AID 743064); also: nearly all actives have a fitted effect of over 50% in size
Settings: GH3.TRE-Luc viability, CellTiter-Fluor, 24 h; series mostly up to 70.3 µM
Text: National Center for Advancing Translational Sciences [NCATS]
NIH Chemical Genomics Center [NCGC]
U.S. Environmental Protection Agency [EPA]
National Institutes of Environmental Health Sciences [NIEHS]
National Toxicology Program [NTP]
U.S. Food and Drug Administration [FDA]
Thyroid receptor (TR), a nuclear hormone receptor, plays an important role in development, proliferation, differentiation, metabolism, brain function, and cardiovascular system. […] To profile the Tox21 10K compound library in TR signaling, a cell-based GH3-TRE-Luc assay (GH3.TRE-Luc cell line, developed by the laboratory of Dr. Albertinka J. Murk, Wageningen University) was used to measure the inhibition of TR. GH3 (rat pituitary tumor) cells stably expressing a TR activity sensor consisting of two TR response elements and a luciferase reporter gene. The cytotoxicity of the Tox21 compound library against the GH3.TRE-Luc cell line was tested in parallel by measuring the cell viability using CellTiter-Fluor assay (Promega, Madison, WI) in the same wells.
Tox21 Assay Protocol Summary:
GH3.TRE-Luc cells were dispensed at 1500 cells/4 uL/well into 1536-well white solid bottom plates using a Multidrop Combi dispenser (Thermo Fisher Scientific Inc., Waltham, MA). After the assay plates were incubated at 37 C for 4 hours, 23 nL of library compound or DMSO controls was transferred to the assay plates by a pintool station (Kalypsys, San Diego, CA), followed by addition of 1 ul of T3 (1 nM, final concentration in the wells) to stimulate TR transactivation. The assay plates were incubated at 37 C for 23.5 h, and then 1 uL of CellTiter-Fluor reagent (Promega, Madision, WI) of measuring cytotoxicity was added to each well using a Bioraptr Flying Reagent Dispenser (FRD) workstation (Beckman Coulter, Indianapolis, IN, USA). The plates were incubated at 37C and 5% CO2 for additional 30 min, and fluorescence intensity was measured by a ViewLux plate reader (PerkinElmer, Shelton, CT).
Potency is read from the fitted curve at half-maximal effect.

Structure (SMILES)	Potency
O=C(O)c1ccc2cc(C(=O)O)ccc2c1	inactive
CCN1C(=O)c2ccccc2C1Nc1ccc(OCCN2CCCCC2)cc1 (stereo not given)	inactive
COc1ccc2cc1Oc1ccc(cc1)C[C@H]1c3c(cc4c(c3Oc3cc5c(cc3OC)CCN(C)[C@@H]5C2)OCO4)CCN1C	13.3 µM (active)
[Cu+]	inactive
Cc1ccc(C)cc1	inactive
COc1cc2nc(N3CCN(C(=O)c4ccco4)CC3)nc(N)c2cc1OC	8.41 µM (active)
CC(C)OC(=O)C(O)(CC(=O)O)CC(=O)O	inactive
c1ccc(C(O[C@@H]2CCCN(CCc3ccc4c(c3)OCO4)C2)c2ccccc2)cc1	24.3 µM (active)
CCN(CC)c1ccc2c(-c3ccc(S(=O)(=O)O)cc3S(=O)(=O)[O-])c3ccc(=[N+](CC)CC)cc-3oc2c1	8.91 µM (active)
CCCC1CCC(=O)CC1	inactive
Clc1ccnc(Cl)n1	inactive
O=C1CCCCCCCCCCCCCCCO1	inactive
CC(C)(C)c1csc(-c2cc3cc(OCc4ccccc4CC(=O)O)ccc3o2)n1	54.5 µM (active)
CC(=O)OCC=C(C)C	inactive
O=C1CCc2cc(OCCCCc3nnnn3C3CCCCC3)ccc2N1	inactive
CNC(=O)c1ccccc1Sc1ccc2c(/C=C/c3ccccn3)n[nH]c2c1	inactive
CC(C)(C)c1ccc(C(O)CCCN2CCC(C(O)(c3ccccc3)c3ccccc3)CC2)cc1 (stereo not given)	inactive and 5.96 µM (active)
S=c1nccc[nH]1	inactive
Cc1cc(-n2nc3ccc(Cl)cc3n2)c(O)c(C(C)(C)C)c1	inactive
O=C(O)c1cc(-c2ccc(F)cc2F)ccc1O	inactive

Structure (SMILES)	Potency
CCC(CC)C(C)CCOC(C)=O (stereo not given)	inactive
COc1cc(/C=C/c2ccccc2)oc(=O)c1	inactive
Nc1nc(-c2ccccc2)cs1	inactive
O=C1c2ccccc2C(=O)N1SC1CCCCC1	30.6 µM (active) and 21.7 µM (active)
CC(C)(c1cc(Br)c(OCC(Br)CBr)c(Br)c1)c1cc(Br)c(OCC(Br)CBr)c(Br)c1 (stereo not given)	inactive
C[C@H]1NCc2cc(-c3ccc4c(=O)c(C(=O)O)cn(C5CC5)c4c3OC(F)F)ccc21	inactive
Oc1cc(Cl)cc(Cl)c1Cl	inactive
Cc1cc(-c2ccc(N=Nc3cc(S(=O)(=O)O)c4ccccc4c3N)c(C)c2)ccc1N=Nc1cc(S(=O)(=O)O)c2ccccc2c1N	61.4 µM (active)
O=S(=O)(O)c1ccc(N=Nc2c(O)ccc3ccccc23)cc1	30.6 µM (active)
COC(=O)c1ccccc1OC	inactive
CCn1c2ccccc2c2cc([N+](=O)[O-])ccc21	inactive
Nc1ccc(C(=O)O)c(O)c1	inactive
OCCN1CCN(CCCN2c3ccccc3Sc3ccc(C(F)(F)F)cc32)CC1	6.68 µM (active)
CCC(COC(=O)CCS)(COC(=O)CCS)COC(=O)CCS	inactive
CN(C)c1ccc(C(=C2C=CC(=[N+](C)C)C=C2)c2ccc(N(C)C)cc2)cc1	1.88 µM (active) and 859 nM (active) and 8.63 µM (active)
O=C(O)c1cc(O)c2ccccc2c1O	9.69 µM (active)
O=C(O)c1cccc(C(F)(F)F)c1	inactive
COC(=O)Nc1nc2ccc(C(=O)c3ccccc3)cc2[nH]1	0.285 µM (active)
CCCCCCCCCCCC(=O)OCC(C)OC(=O)CCCCC(=O)O (stereo not given)	inactive
CN(C)C(=O)COC(=O)Cc1ccc(OC(=O)c2ccc(N=C(N)N)cc2)cc1	inactive
